A selection: hits, their analogues and other compounds. The true share with any hit is near 3.2%.
GALK inh = galactokinase (human) inhibition | Purified GALK, Kinase-Glo residual ATP luminescence | P51570 | 270,000 tested, 0.007% active | Potency, µM (top dose mostly 57.5 µM), for the others: top-dose activity change, negative = inhibition, usual class: inhibitors; further: potency means the concentration at half of the fitted maximal effect
Target sequence (P51570 whole entry, looked up): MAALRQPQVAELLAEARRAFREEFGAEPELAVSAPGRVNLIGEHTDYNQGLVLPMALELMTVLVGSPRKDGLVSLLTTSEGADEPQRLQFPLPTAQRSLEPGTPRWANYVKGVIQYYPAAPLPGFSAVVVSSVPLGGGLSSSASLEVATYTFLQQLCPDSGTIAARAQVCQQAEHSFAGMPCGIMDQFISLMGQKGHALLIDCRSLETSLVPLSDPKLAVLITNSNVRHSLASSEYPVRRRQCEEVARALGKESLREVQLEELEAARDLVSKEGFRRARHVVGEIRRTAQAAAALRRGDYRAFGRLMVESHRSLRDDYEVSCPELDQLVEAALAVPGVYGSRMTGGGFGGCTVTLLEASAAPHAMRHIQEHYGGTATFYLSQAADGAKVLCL
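The enzyme phosphorylates galactose (100 uM) using ATP (35 uM); inhibition is detected as higher residual ATP, quantified by bioluminescence after 1 h reaction at room temperature, pH 8.0.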
VDR inh = vitamin D3 receptor (human) inhibition. P11473. VDR-SRC2-3 peptide fluorescence polarization, 2 h. Potency, µM, for inactives: max response, negative = inhibition, actives largely listed as inhibitors. 400,000 tested, 0.93% active; further: potency means the concentration at half of the fitted maximal effect
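The screen uses fluorescence polarization to detect compounds that interfere with recruitment of the SRC2-3 coactivator peptide to VDR; plates are read after 2 h at room temperature.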
USP2a inh = blocks human ubiquitin-specific protease USP2a; 330,000 tested, 0.01% active; AID 463254; O75604; USP2 core, Ub-CHOP2 coupled fluorogenic reporter, 485/531; Potency, µM (series often up to 38.3 µM), for inactives: at the highest dose activity change, negative = inhibition, actives largely listed as inhibitors;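 further: potency means the concentration at half of the fitted maximal effect; plate controls were DMSO wells for no effect and full inhibition by NEM control for full effect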
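USP2 core (10nM final) preincubated 30min RT with compound in 20mM Tris-HCl pH 8.0, 2mM CaCl2, 2mM beta-mercaptoethanol, 0.05% CHAPS; 25nM Ub-CHOP2 plus 25nM reporter substrate added, fluorescence (Ex485/Em531) read after 60min.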
PLK1 PBD block = PLK1 (human) polo-box domain binding inhibition | Plk1 PBD binding of FITC phosphopeptide, fluorescence polarization | AID 720504 | P53350 | 360,000 tested, 2.8% active | Potency, µM, without a hit: max response, negative = inhibition, hits mostly inhibitors; further: potency means the concentration at half of the fitted maximal effect; series mostly up to about 57 µM; nearly all actives have a fitted effect of over 65% in size
Coupling enz = inhibits coupling enzyme system, counter-screen for aldolase hits; activity change, negative = inhibition, % at 58.2 µM, hits read low; coupling enzyme system counterscreen, AmpLite Red fluorescence; AID 2472; 290,000 tested, 0.67% active; in the data active means activity change below about -30%
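Counterscreen lacking aldolase: glyceraldehyde-3-phosphate coupling-enzyme reagent preincubated 10 min at RT with compound (at 57.5 uM final), then substrate/coupling system with AmpLite Red added; fluorescence read at 525/598 nm after 20 min RT.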
USP1-UAF1 inh = USP1/UAF1 (human) deubiquitinase inhibition. O94782. recombinant USP1/UAF1, Ub-Rhodamine cleavage fluorescence. Potency, µM (highest dose often 57.1 µM), without a hit: at the highest dose activity change, negative = inhibition, actives largely listed as inhibitors. 390,000 tested, 0.23% active. AID 743255; further: potency means the concentration at half of the fitted maximal effect; nearly all actives have a fitted effect of over 60% in size
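In this screen, compounds sit with the deubiquitinase complex (1nM) for 15 min at room temperature before Ub-Rho is added at 150nM final. Fluorescence rise is then followed for 6 reads every 60 seconds.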
Numbers without * were called inactive; ? = inconclusive; / = no result shown. Unless noted, the call rests on the fitted dose curve; in most records, active means well fitted curve in the direction sought with a large enough effect; inconclusive means small, poorly fitted or top-dose-only effect, or another doubt; inactive means no such curve, though single readings can be large; an effect the other way counts as inactive or inconclusive. Unless noted, on the % scale 0 is the no-effect control and ±100 the full control effect.

SMILES | GALK inh | VDR inh | USP2a inh | PLK1 PBD block | Coupling enz | USP1-UAF1 inh
COc1ccc(SCCc2ccncc2)cc1 | -1.2% | -7.9% | -2.0% | -26.9% | 4.0 | -0.3%
Cc1cc(SCC#N)n2nc(C)c(-c3ccc(Cl)cc3)c2n1 | -0.2% | -10.4% | 2.3% | -1.6% | 1.6 | -17.4%
CC(C)C1C(=O)N(Cc2cn(CCC3OCCCO3)nn2)CCS(=O)(=O)N1Cc1ccc(-c2ccc(Cl)cc2)cc1 (stereo unspecified) | / | / | / | -3.5% | / | -32.0%
Cc1nc2ccccc2n1CCc1nc2c3ccccc3nc(SCc3ccc(F)cc3)n2n1 | / | 8.0% | / | / | / | -2.5%
CCO[C@H]1OC(C(=O)O)=C[C@@H](c2csc3ccccc23)[C@@H]1CCCO | -2.5% | -15.6% | 1.5% | -2.0% | 9.4 | -19.6%
O=C(c1ccc2c3c(cccc13)CC2)C1CCCN(C(=O)c2ccc(=O)[nH]c2)C1 (stereo unspecified) | 3.2% | ? | -1.6% | -22.2% | -5.1 | -6.8%
O=C(O)c1ccc(NC2=C(n3nnc4ccccc43)C(=O)c3ccccc3C2=O)cc1 | -0.9% | 13.2% | 3.1% | -18.0% | -32.7* | 15.8µM*
Cc1oc2c(c1C(=O)NCc1cccnc1)C(=O)c1ccccc1C2=O | 0.0% | -10.0% | 0.6% | -9.6% | -26.5 | ?
CCCOC1CCCN(C(=O)c2ccc(OC3CCN(C(=O)CCOC)CC3)cc2)C1 (stereo unspecified) | 3.8% | -12.4% | 3.3% | -2.5% | / | -10.1%
O=C1OC[C@H]2CCCC[C@@H](CO)ON12 | / | -16.2% | 0.2% | 2.4% | / | -12.2%
COc1cccc2cc(C(=O)NCCc3c[nH]c4ccccc34)c(=O)oc12 | -3.0% | -24.3% | 1.2% | 11.9µM* | -0.6 | -7.9%
S=C(NNC(=S)Nc1ccccc1)Nc1ccccc1 | -2.0% | 70.8µM* | 0.9% | ? | 3.3 | -23.1%
Cc1cnc(CNc2ccnc(-c3cccc(C#N)c3)n2)cn1 | / | 6.4% | / | / | 4.5 | /
CCOC(=O)CSc1n[nH]c(=S)s1 | -2.2% | -16.5% | -3.0% | 26.7µM* | -1.6 | -5.4%
Cc1ccc(C(=O)c2coc3cc([N+](=O)[O-])c(O)c([N+](=O)[O-])c23)cc1 | -4.5% | -18.7% | 0.9% | ? | -34.8* | -22.9%
Nc1[nH]n(-c2ccccc2)c(=O)c1N=Nc1ccc2ncsc2c1 | 0.1% | ? | 1.0% | 26.7µM* | 1.7 | -18.6%
CCOc1ccc(NC(=O)CN2CCN(CC(=O)c3ccc(OCC)cc3)CC2)cc1 | 0.6% | 8.6% | -11.2% | -9.9% | 5.3 | -22.0%
N[C@H](C(=O)O)[C@H](O)C(=O)O | / | 5.4% | / | / | -1.8 | /
O=C1NC(c2ccccn2)Nc2sc3c(c21)CCC3 (stereo unspecified) | -2.1% | -8.2% | 0.9% | -25.2% | -15.5 | -17.7%
COc1ccc(C(=O)N2CCC[C@@]3(CCN(c4ccncc4)C3)C2)cc1 | / | 14.3% | / | / | 0.7 | /
O=C(CCNc1ccc(Br)cc1)c1cccc([N+](=O)[O-])c1 | -0.7% | 89.1µM* | -2.8% | ? | -1.0 | -15.7%
O=C(Nc1ccc(-c2cnco2)cc1)c1ccc(F)cc1F | -1.4% | -11.5% | 0.7% | -9.2% | -0.3 | 1.9%
COc1cc(/C=C2\C(C)=C(C#N)c3nc(N)c(C#N)c(C)c32)ccc1OCC(=O)O | -7.1% | -18.6% | 7.7% | 26.7µM* | -12.5 | -19.1%
O=C(COc1ccc(Cl)cc1Cl)Nc1nnc(C2=COCCO2)o1 | -1.3% | 23.3% | -0.8% | 6.4% | -0.7 | -20.7%
CC1=CC(C)(C)Nc2ccccc21 | -1.1% | ? | -0.7% | -1.9% | -20.2 | -24.6%
SMILES | GALK inh | VDR inh | USP2a inh | PLK1 PBD block | Coupling enz | USP1-UAF1 inh
COc1cc(CC(=O)NC(c2ccccc2)c2ccccc2)cc(OC)c1OC | -2.0% | ? | 1.6% | 21.2µM* | 0.4 | -13.1%
COc1cc(-c2nnc3sc(Cc4ccccc4)nn23)cc(OC)c1OC | -0.6% | -16.2% | 2.3% | 26.7µM* | 6.4 | -10.2%
CCCNC(=O)C1(C)CCCN(C(=O)c2cccnc2Oc2ccccc2)C1 (stereo unspecified) | / | / | / | -3.3% | / | /
CC(C)Oc1ccc(CN2CCC2(C)C(=O)Nc2ccc3c(c2)OCO3)cc1 (stereo unspecified) | / | / | / | -1.6% | / | /
COc1ccc2[nH]c(C(=O)c3ccccc3)cc2c1 | / | 1.5% | / | / | -1.0 | /
N#Cc1c(N)sc(=S)c2c1CCN(Cc1ccccc1)C2 | ? | / | 4.9% | / | -59.0* | /
COc1ccc(CCNC(=O)C2CCN(S(=O)(=O)c3cccc4cccnc34)CC2)cc1OC | -8.7% | -9.1% | 3.1% | 26.7µM* | / | -8.6%
CCN1CCN(C(=S)c2ccc(Cl)c(Cl)c2)CC1 | -1.9% | ? | 4.2% | 10.6µM* | -1.1 | -5.1%
O=C(COC(=O)C(Cc1c[nH]c2ccccc12)NC(=O)c1ccc(Cl)cc1)c1ccc(Cl)cc1 (stereo unspecified) | / | 7.3% | / | / | / | ?
O=C(NNC(=O)c1ccccc1C(=O)O)c1ccc(S(=O)(=O)N2CCCCC2)cc1 | 9.7% | 0.7% | 3.3% | -7.2% | 2.8 | -12.8%
CCN(Cc1ccccc1)C(=O)CSc1nc(C)cc(C)c1C#N | 0.1% | ? | 3.6% | 21.2µM* | 2.8 | -6.7%
C=CCOc1ccc(C2C(C(=O)c3ccco3)=C(O)C(=O)N2c2nnc(C)s2)cc1 (stereo unspecified) | 3.6% | ? | 4.4% | 21.2µM* | -1.0 | 8.6%
O=C(Nc1ccccc1C(=O)NC1CCCCC1)c1ccccc1 | -3.0% | 5.7% | 3.7% | 2.8% | / | -22.6%
O=C(Nc1nc2cc3c(cc2s1)OCCO3)C1=COCCO1 | 10.4% | ? | 1.4% | 23.8µM* | -0.1 | -8.1%
COc1ccc(C)cc1S(=O)(=O)N(CC(=O)N1CCOCC1)c1cc(C)cc(C)c1 | -1.8% | -8.2% | -0.3% | -2.4% | 1.3 | -20.9%
CCn1cc(SCC(=O)NCC2CCCO2)c2ccccc21 (stereo unspecified) | 2.4% | -6.3% | -0.2% | 7.52µM* | 0.2 | -18.0%
COc1ccc2c(c1)NC(C)(C)C=C2C | 10.4% | 43.5% | 2.3% | -28.9% | -33.1* | -13.4%
COc1ccc(S(=O)(=O)Nc2nnc(Cc3ccc(OC)c(OC)c3)s2)cc1 | 1.0% | -3.6% | 1.0% | 26.7µM* | 17.9 | -22.9%
Cc1nn(-c2ccccc2)c(Cl)c1/C=N/NC(=O)CNc1n[nH]c(=O)[nH]c1=O | 4.2% | / | 0.0% | / | 0.4 | /
CCNS(=O)(=O)c1ccc(NC(=S)NCC2CCCO2)cc1 (stereo unspecified) | 0.7% | ? | 5.1% | 23.8µM* | -0.1 | 0.5%
CC(=O)Nc1cccc(-c2ccnc3c2CC(C(=O)NCC2CC2)O3)c1 (stereo unspecified) | / | / | / | -3.4% | / | /
CN(C)CCNc1nc(-c2ccco2)c2c(c1C#N)CC(C)(C)OC2 | 9.8% | -5.6% | -2.1% | -9.0% | -3.0 | -15.2%
COc1ccc(C(=O)N2CCC[C@@]3(CCN(c4ccccc4)C3)C2)cc1 | / | 56.2µM* | / | / | -1.0 | /

Screening results as filed in PubChem BioAssay.
